40 compounds from PubChem BioAssay (Tox21) can be followed below.

Each structure is given as a SMILES string. Values without a mark were called inactive. Activity calls are given as the source filed them. Calls follow the shape of the dose curve; as a rule, active = well fitted cell-killing curve with a large enough effect in the repeat runs; inconclusive = weak or mixed curves, or effect the other way; inactive = flat fitted curve, though single readings scatter.
% is scaled to controls: 0 for no effect and ±100 for the full control effect; potency is read from the fitted curve at half-maximal effect.

The nature of the experiment: qHTS assay to identify small molecule HDAC inhibitors - cell viability counter screen (AID 1259365). Also: nearly all actives have a fitted effect of over 50% in size. As to conditions: HCT-116 viability, CellTiter-Glo ATP luminescence, 2 h; series mostly up to 92.4 µM; activity change, negative = cytotoxicity: at the top concentration. An excerpt: U.S. Tox21 Program National Center for Advancing Translational Sciences [NCATS] NIH Chemical Genomics Center [NCGC] U.S. Environmental Protection Agency [EPA] National Institutes of Environmental Health Sciences [NIEHS] National Toxicology Program [NTP] U.S. Food and Drug Administration [FDA] Tox21 Assay Overview: Histone deacetylases (HDACs) are a group of epigenetic enzymes that regulate gene expression by histone deacetylation. HDACs are capable of introducing epigenetic modifications and such aberrations contribute to the onset and progression of several human diseases, thus making HDACs a popular therapeutic target. For identifying endogenous class I/II HDAC inhibitors a homogenous, luminogenic HDAC I/II cell based assay was used to measure the relative activity of class I and II HDACs from cells. Wild type HCT-116 cells were used to screen Tox21 compound libraries for identifying class I/II HDAC inhibitors.
Tox21 Assay Protocol Summary: HCT-116 cells were dispensed at 1,500 per well in 5uL of culture medium into white solid bottom 1536-well plates (Greiner Bio-One, Monroe, NC) using a Multidrop Combi (Thermo Scientific, Waltham, MA) dispenser. The assay plates were incubated at 37 C and 5% CO2 for an overnight, and then 23nL of compounds dissolved in DMSO and positive control were transferred using a Pintool station (Wako, San Diego, CA). The assay plates were incubated at 37C and 5% CO2 for 2hr. After compound treatment, 4uL of CellTiter-Glo reagent (Promega Corporation, Madison, WI) was added to each well of the assay plates using Flying Reagent Dispenser (FRD, Aurora Discovery, San Diego, CA) and incubated the assay plates at room temperature for 30min. The luminescence signal was quantified using a ViewLux plate reader (Perkin Elmer, Shelton, CT).
For orientation: In qHTS, concentration-response curves come from the screen itself.
Regarding `N=C1N=C(N)c2cc3ccccc3cc21`, the “activity change, negative = cytotoxicity” value is 21.4%.
In the case of `Clc1ccccc1C(c1ccccc1)(c1ccccc1)n1ccnc1`, the Potency entry is “inactive”.
As to `Nc1c2ccccc2nc2ccccc12`, the “activity change, negative = cytotoxicity” value was 11.3% [at 42.5 µM].
As to `Cc1nc(-c2ccc3c(c2)CCN(CCC2CCC(NC(=O)/C=C/c4ccc(F)cc4)CC2)CC3)no1` (stereo not given), the “activity change, negative = cytotoxicity” value was -4.68% [at 42.5 µM].
In the case of `Fc1ccc(C(c2ccc(F)cc2)N2CCN(C/C=C/c3ccccc3)CC2)cc1`, the “activity change, negative = cytotoxicity” value was -8.59% [at 42.5 µM].
Still for that read-out and setting: then `S=c1[nH]c2ccccc2s1`, with 2.05%; and `Oc1c(Cl)cc(Cl)c2cccnc12`, with 0.152% [at 42.5 µM]; and `[Cl][Au]([Cl])[Cl]`, with -14.2%.
Same read-out and setting: in the case of `CCC1=C[C@@H]2CN(C1)Cc1c([nH]c3ccccc13)[C@@](C(=O)OC)(c1cc3c(cc1OC)N(C)[C@H]1[C@@](O)(C(=O)OC)[C@H](OC(C)=O)[C@]4(CC)C=CCN5CC[C@]31[C@@H]54)C2` it was 0.679% [at 42.5 µM]; in that of `Cc1onc(-c2ccccc2Cl)c1C(=O)N[C@@H]1C(=O)N2[C@@H]1SC(C)(C)[C@@H]2C(=O)O`, -0.0888% [at 42.5 µM]; in that of `N=C1N=C(N)c2ccccc21`, 15.8%.
Consider `O=C1Cc2cc(CCN3CCN(c4nsc5ccccc45)CC3)c(Cl)cc2N1`, for which the “activity change, negative = cytotoxicity” value was 0.0661% [at 42.5 µM].
As for `Cc1cc(=O)oc2cc(N(C)C)ccc12`, the “activity change, negative = cytotoxicity” value is 5.32%.
Turning to `C/C=C1/C(=O)C[C@H]2[C@@H]3CCC4=CC(=O)CC[C@]4(C)[C@H]3CC[C@]12C`, the “activity change, negative = cytotoxicity” value was 8.58%.
Consider `Clc1ccc2cc3ccccc3cc2c1`, for which the “activity change, negative = cytotoxicity” value is 5.56%.
Consider `CCCC(c1cc(C(C)(C)C)c(O)cc1C)c1cc(C(C)(C)C)c(O)cc1C`, for which the Potency is 49.2 µM (active).
For the compound `Nc1c(Cl)cc(Cl)cc1Cl`, the “activity change, negative = cytotoxicity” value was 2.17%.
Still for that read-out and setting: in the case of `CCCCCCCCS(=O)C(C)Cc1ccc2c(c1)OCO2` (stereo not given) it was 8.4%.
`CCOC(=O)c1nc(C(Cl)(Cl)Cl)n(-c2ccc(Cl)cc2Cl)n1`: the “activity change, negative = cytotoxicity” value is 0.322%.
In the case of `CCCCC(CC)COP(=O)(O)OCC(CC)CCCC` (stereo not given), the “activity change, negative = cytotoxicity” value was -0.772%.
Still for that read-out and setting: then `CC(C)c1ccc2c(c1)CC[C@H]1[C@](C)(CN)CCC[C@]21C`, with -2.49%.
Take `CCC(C)(C)C1CCCCC1OC(C)=O` (stereo not given): the “activity change, negative = cytotoxicity” value is 0.224%.
As for `CO[Si](CCCNc1ccccc1)(OC)OC`, the “activity change, negative = cytotoxicity” value was 3.19%.
`C=C(C)C(=O)OCC[N+](C)(C)C`: the “activity change, negative = cytotoxicity” value is -4.68%.
The same measure, in the same setting: then `CCCC/C=C/CCCCO`, with 0.672%.
Regarding `CCOC(=O)O[C@H](C)OC(=O)c1ccc2c(c1)cc(C(=O)NC1CCN(C(C)C)CC1)n2Cc1cc(-c2ccc(Cl)s2)on1`, the Potency was 50.9 µM (active).
Same read-out and setting: in the case of `CCCCCCCC[P+](CCCCCCCC)(CCCCCCCC)CCCCCCCC` it was 34.2 µM (active).
Regarding `Cc1cc2c(cc1C(F)(F)F)N(C(=O)Nc1ccc(Oc3cccnc3C)nc1)CC2`, the “activity change, negative = cytotoxicity” value is -7.08%.
The same measure, in the same setting: in the case of `O=C(OC[C@H]1O[C@@H](OC(=O)c2cc(O)c(O)c(OC(=O)c3cc(O)c(O)c(O)c3)c2)[C@H](OC(=O)c2cc(O)c(O)c(OC(=O)c3cc(O)c(O)c(O)c3)c2)[C@@H](OC(=O)c2cc(O)c(O)c(OC(=O)c3cc(O)c(O)c(O)c3)c2)[C@@H]1OC(=O)c1cc(O)c(O)c(OC(=O)c2cc(O)c(O)c(O)c2)c1)c1cc(O)c(O)c(OC(=O)c2cc(O)c(O)c(O)c2)c1` it was -4.93% [at 19 µM].
As for `Cc1[nH]cnc1C[C@H]1CCc2c(C)c3ccccc3n2C1=O`, the “activity change, negative = cytotoxicity” value is 2.67%.
`COC(=O)C1=C(C)NC(C)=C(C(=O)OCCc2ccc(N3CCN(C(c4ccccc4)c4ccccc4)CC3)cc2)C1c1cccc([N+](=O)[O-])c1` (stereo not given): the “activity change, negative = cytotoxicity” value was 1.36% [at 42.5 µM].
In the case of `CC(NN)c1ccccc1` (stereo not given), the activity change, negative = cytotoxicity was 0.995% [at 19 µM].
Regarding `NC(=O)N1C(=O)C(C(=O)c2cc(Cl)cs2)c2cc(F)c(Cl)cc21` (stereo not given), the “activity change, negative = cytotoxicity” value was -0.583%.
Still for that read-out and setting: in the case of `CC(=O)SC[C@@H](Cc1ccccc1)C(=O)NCC(=O)OCc1ccccc1` it was -6.99% [at 42.5 µM]; in that of `CN(C/C=C/C#CC(C)(C)C)Cc1cccc2ccccc12`, -5.06% [at 42.5 µM].
Still for that read-out and setting: in the case of `NNc1nc(-c2ccc(N)cc2)cs1` it was -26.1%; in that of `O=C(Nc1cccc(C(F)(F)F)c1)c1cc(Br)cc(Br)c1O`, 0.3%.
With `CCCN(CCC)C(=O)C(CCC(=O)OCCCN1CCN(CCOC(=O)Cc2c(C)n(C(=O)c3ccc(Cl)cc3)c3ccc(OC)cc23)CC1)NC(=O)c1ccccc1` (stereo not given), the “activity change, negative = cytotoxicity” value is -0.864% [at 42.5 µM].
`O=C(O)c1ccc(Cl)c(Cl)c1`: the “activity change, negative = cytotoxicity” value was 3.35%.
On the same count and under the same terms, in the case of `COc1ccc(-c2ccc3cc(C(=O)O)ccc3c2)cc1C12CC3CC(CC(C3)C1)C2` it was 17.6% [at 42.5 µM].
